Compounds with a hit are over-represented: about 2.4% of the library has one in this group of screens.
M1 PAM parental = M1 PAM counterscreen hit in parental CHO-K1 cells; ATP EC20, Fluo-8 calcium fluorescence; 0% at ATP EC20, 100% at ATP max; activation, % at 3 µM; hit rate 0.02% among 360,000; AID 602247;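 active = activation above the run cutoff, the mean activation of all test compounds plus 3 SD, cut at about 40% in these data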;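 note: peak over basal fluorescence ratio in a 140 s read after ATP addition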
M1 antag = antagonists of human M1 muscarinic receptor | hit rate 1.3% among 360,000 | inhibition, % at 3 µM | AID 588852 | CHO-K1 hM1, Fluo-8 calcium fluorescence, ACh EC80 antagonist | P11229;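 active = percent inhibition above its own plate's cutoff, namely the mean of that plate's compound wells plus 3 SD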;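 note: peak over basal fluorescence ratio during 140 s after agonist addition; 0% = ACh EC80 plus DMSO and 100% = DMSO alone without agonist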
Target sequence (P11229 whole entry, looked up): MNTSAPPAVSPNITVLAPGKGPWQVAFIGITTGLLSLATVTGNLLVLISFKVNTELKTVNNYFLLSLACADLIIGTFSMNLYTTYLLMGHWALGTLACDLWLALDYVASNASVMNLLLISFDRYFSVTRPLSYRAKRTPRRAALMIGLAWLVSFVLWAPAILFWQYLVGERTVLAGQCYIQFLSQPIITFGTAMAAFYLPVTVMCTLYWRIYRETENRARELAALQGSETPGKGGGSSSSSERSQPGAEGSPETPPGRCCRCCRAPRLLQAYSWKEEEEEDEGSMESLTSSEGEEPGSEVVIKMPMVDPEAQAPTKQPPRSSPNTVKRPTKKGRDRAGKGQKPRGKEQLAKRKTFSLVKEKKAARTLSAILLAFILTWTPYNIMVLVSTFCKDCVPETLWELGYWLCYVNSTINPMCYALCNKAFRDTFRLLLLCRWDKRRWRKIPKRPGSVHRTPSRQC
M1 ag = activates human CHRM1 receptor; P11229; CHO-K1 hM1, Fluo-8 calcium fluorescence, agonist mode; 0% DMSO, 100% acetylcholine EC100; activation, % at 3 µM; hit rate 0.33% among 360,000; AID 588814;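 active = activation above the run's mean compound activation plus 3 SD, cut at about 16% in these data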;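 note: peak over basal fluorescence ratio within a 140 s kinetic read after compound addition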
CHO-K1 Ca ag = counter-screen for M1 agonists: effect in parental CHO-K1 cells; Fluo-8 calcium fluorescence; scaled to maximal ATP response, vehicle zero; activation, % at 3 µM; hit rate 0.48% among 360,000; in the data active = activation above about 15%;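 note: untransfected CHO-K1 host cells lacking M1 receptor as counterscreen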
CHO-K1 Ca antag = M1 antagonist counterscreen hit in parental CHO-K1 cells; inhibition, % at 3 µM; ATP-induced calcium, Fluo-8 fluorescence; hit rate 0.6% among 360,000; AID 602250;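 active = inhibition above a per-plate cutoff, the plate's mean sample inhibition plus 3 SD, cut at about 24% in these data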;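 note: 0% = DMSO plus EC80 ATP and 100% = DMSO alone without ATP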
M1 PAM = human CHRM1 positive allosteric modulation. CHO-K1 hM1, Fluo-8 calcium fluorescence, ACh EC20; 0% = ACh EC20, 100% = maximal ACh. activation, % at 3 µM. hit rate 0.088% among 360,000. AID 588819; in the data active = activation above about 19%, passing the limit was not always enough
* marks the source's active call; other numbers are inactive results.

SMILES	M1 PAM parental	M1 antag	M1 ag	CHO-K1 Ca ag	CHO-K1 Ca antag	M1 PAM
COc1ccc(CC(=O)Nc2ccccc2-c2ccccc2)cc1OC	19	-2	-3	5	0	1
CCCCC(=O)NNC(=S)NCc1ccccc1	11	39*	-3	0	-24	3
CN1CCN(c2nc(-c3cccs3)cc(C(F)(F)F)n2)CC1	20	71*	-4	2	-10	-21
CCN1C(=O)[C@H]2[C@@H](c3ccc(C(F)(F)F)cc3)N[C@]3(CCCN(Cc4ccc(C(F)(F)F)cc4)C3=O)[C@H]2C1=O	12	-15	-6	0	-15	6
CCN(CC)CCC#CC1(O)c2ccccc2-c2ccccc21	16	99*	-9	1	-13	-29
C=CCC1(CC=C)CCCN1C(=O)c1cc(COc2ccc(C)nc2)on1	-28	55*	2	16*	49*	-14
Nc1nc(Nc2ccccc2F)sc1C(=O)c1ccccc1	13	-3	17*	10	-21	11
C#CC[N+]1(CC#Cc2cccc(C)c2)CCCCC1	23	4	-13	1	-12	0
COc1ccc(-n2c(-c3ccc(Br)cc3)c[n+]3c2CCc2ccccc2-3)cc1	20	44*	-10	0	0	-28
O=C(CN1CCN(CCOCCO)CC1)N1c2ccccc2Sc2ccc(Cl)cc21	14	93*	-6	0	-7	-21
COc1ccc(/C=N/NC(=O)c2ccc(CN3C(=O)c4cccc5cccc3c45)cc2)cc1O	-9	0	23*	0	3	1
CC1=C(C)/C(=N\OS(=O)(=O)c2ccccc2)C=CC1=O	-3	21*	8	9	37*	-9
Cc1ccc(-c2nc(CSCC(=O)N3CCN(c4ccccn4)CC3)c(C)o2)cc1	4	33*	-3	9	1	-27
CCOc1ccc2noc3c2c1C(=O)c1ccccc1-3	19	6	22*	13	2	0
COC(=O)c1ccc(NC(=O)Nc2ccc(F)cc2)cc1	7	13	1	9	19	-3
COC(=O)Cc1ccc(NC(=S)N2CCN(c3ccc(OC)cc3)CC2)cc1	22	5	-4	6	-7	0
Cc1cc(C)c2c(=O)[nH]c(SCC(=O)N3CCOCC3)nc2n1	0	12	-3	17*	17	-4
COc1ccc(CNCCc2ccc(Cl)cc2)cc1OCc1ccccc1	3	14	0	14	8	-3
CC1(C(=O)OCC(=O)NCc2ccc(Cl)cc2)CC1(Cl)Cl (configuration not stated)	16	-15	-2	0	-10	5
CN1C(=O)N(C)C2(c3ccccc3)NC(=O)NC12c1ccccc1 (configuration not stated)	-8	-14	8	0	29*	11
COc1ccc(CCN(C)C(=O)COc2ccc(C(=O)c3ccccc3)cc2)cc1OC	-17	3	-1	1	-1	-1
Cc1cc(OCC(O)CN2CCc3ccccc3C2)cc(C(C)C)c1 (configuration not stated)	-9	32*	-6	2	4	-28
O=C(C[N+]1(CC#Cc2ccccc2)CCCCC1)c1ccccc1	-14	44*	-6	0	3	-16
CC1c2cc3c(cc2CCN1CC(=O)Nc1ccccc1)OCCCO3 (configuration not stated)	5	33*	-7	10	3	-32
COc1ccc(NC(=O)/C(C#N)=C/c2ccc(Br)o2)cc1	7	-10	-1	0	-10	7
SMILES	M1 PAM parental	M1 antag	M1 ag	CHO-K1 Ca ag	CHO-K1 Ca antag	M1 PAM
Cc1ccc([N+](=O)[O-])cc1N=Cc1ccc(Br)s1	5	11	-3	0	-6	-3
CNS(=O)(=O)c1cccc(C(=O)OCC(=O)N2CC(C)OC(C)C2)c1 (configuration not stated)	22	-8	-2	1	-13	8
CCN(CC)C(=O)CSc1nsc(SCC(=O)N(CC)CC)c1C#N	-9	15	-3	0	26*	-6
O=S(=O)(c1cccc2cccnc12)N1CCOCC1	12	-4	-3	0	-2	2
CCOC1=C2CN(S(=O)(=O)c3ccc(C)cc3)[C@H](c3cccc(Cl)c3)C[C@H]2[C@H]2C(=O)N(c3ccccc3)C(=O)[C@H]2C1	15	-1	-2	4	10	6
CCc1ccc(-n2cc(-c3ccc(F)cc3)[n+]3c2SCCC3)cc1	19	52*	-13	1	0	-32
Nc1nnc(-c2ccccc2)s1	31	-15	-2	1	-19	11
Cc1cc(=O)n2c3ccccc3n(CC(O)CN3CCN(Cc4ccccc4)CC3)c2c1C#N (configuration not stated)	0	45*	-6	3	4	-22
C=CCN1C(=O)/C(=C/c2ccc(O)c(OC)c2)S/C1=N/c1nccs1	11	23	10	17*	24*	-8
O=C(CN1CCN(S(=O)(=O)c2ccccc2)CC1)Nc1ccccc1C(=O)NC1CC1	13	13	-4	7	-18	-6
Cc1ccc(/C=C2\SC(=S)N(NS(=O)(=O)c3ccc(C)cc3)C2=O)cc1	13	-10	-4	3	6	3
CCCCN(C(=O)CSc1nnc(-c2ccc(OC)cc2)n1CC)c1c(N)n(Cc2ccccc2)c(=O)[nH]c1=O	-12	-7	-6	0	28*	-4
O=C(CC12CC3CC(CC(Br)(C3)C1)C2)NC1CCCC1	18	55*	-15	1	-20	-37
CN(CC(=O)Nc1ccc(Cl)c(C(F)(F)F)c1)C(=O)c1cccnc1Sc1ccccc1	-11	0	-2	3	3	-2
O=C(Cn1ccccc1=S)c1ccc(Cl)c(Cl)c1	24	-6	-6	2	-16	8
Cc1ccc(CN2CCC(c3cc(-c4ccc(Cl)cc4)n[nH]3)CC2)cc1	-6	6	-3	16*	4	-4
CCOc1ccc(N(C(C)C(=O)NN=C2CCCCCCC2)S(C)(=O)=O)cc1 (configuration not stated)	22	-6	-4	0	-8	4
O=C1NC2(c3ccccc3)NC(=O)NC2(c2ccccc2)N1 (configuration not stated)	25	-6	-4	1	4	2
S=C(NCCc1ccccn1)Nc1cc(Cl)cc(Cl)c1	4	-7	2	5	-8	2
COc1ccc(CN(C)C(=O)c2cc(-c3ccccc3)nc3ccc(C)cc23)c(OC)c1OC	-11	31	-2	18*	19	-9

Screens (PubChem)
